The nature of experiment [1]: qHTS for Inhibitors of Plasmodium falciparum (DD2) proliferation (AID 504314). Further: potency means the concentration at half of the fitted maximal effect.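 On activity, negative = inhibition: parasite DNA measured by SYBR Green fluorescence after red cell lysis; plate controls were DMSO vehicle for no effect and artemisinin wells for full effect.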 The essentials:
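Erythrocytes infected with P. falciparum Dd2 (0.3% parasitemia, 2.5% hematocrit) exposed to compound 72 h at 37C, 5% CO2. Parasite DNA quantified by SYBR Green fluorescence after saponin/Triton lysis overnight; normalized to 0.29 uM artemisinin and DMSO.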

Experiment [2] can be described thus: qHTS for Inhibitors of Plasmodium falciparum (GB4) proliferation (AID 504315).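 Further: 0% = DMSO vehicle and -100% = 0.29 µM artemisinin control; nearly all actives have a fitted effect of over 50% in size.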 The essentials: (§1)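 Erythrocytes infected with P. falciparum line (0.3% parasitemia, 2.5% hematocrit final) incubated with compounds 72 h at 37 °C, 5% CO2; SYBR Green lysis buffer added, fluorescence read next day. Normalized to 0.29 uM artemisinin and DMSO.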
(In general: In qHTS, concentration-response curves come from the screen itself.)

A short description of experiment [3]: qHTS for Inhibitors of Plasmodium falciparum (HB3) proliferation (AID 504318). Further: nearly all actives have a fitted effect of over 60% in size. Further: potency means the concentration at half of the fitted maximal effect. The method in brief: as §1
Experiment [4] in a line: qHTS for Inhibitors of Plasmodium falciparum (CP250) proliferation (AID 504320). Further: potency means the concentration at half of the fitted maximal effect. The method in brief:
as §1

The nature of experiment [5]: qHTS for Inhibitors of Plasmodium falciparum (7G8) proliferation (AID 504316). Further: nearly all actives have a fitted effect of over 65% in size. Further: potency means the concentration at half of the fitted maximal effect. The method in brief: as §1
Experiment [6] has as its target Cytochrome P450 3A4 (Homo sapiens) (UniProt P08684). The experiment can be described thus: qHTS Assay for Activators of Cytochrome P450 3A4 (AID 885). Further: nearly all actives have a fitted effect of over 65% in size. The essentials:
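Human CYP3A4 (20 nM) with Luciferin-PPXE at 25 uM (its KM) in 200 mM KPO4; 10 min compound preincubation, then NADPH regeneration and 60 min reaction at RT. Luciferin read by luminescence; normalized to 57 uM ketoconazole full inhibition.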

SMILES strings stand for the structures. “And” between values parts separate entries of the source, which are not always exact repeats. Equal entries are not always repeated. Unmarked numbers belong to inactive results. Results filed as inconclusive are left out. The source made the active and inactive calls. The call rests on the fitted dose curve; in most records, active means well fitted curve in the direction sought with a large enough effect; inconclusive means small, poorly fitted or top-dose-only effect, or another doubt; inactive means no such curve, though single readings can be large; an effect the other way counts as inactive or inconclusive.

Sequence of Cytochrome P450 3A4 (Homo sapiens) (P08684 whole entry, looked up): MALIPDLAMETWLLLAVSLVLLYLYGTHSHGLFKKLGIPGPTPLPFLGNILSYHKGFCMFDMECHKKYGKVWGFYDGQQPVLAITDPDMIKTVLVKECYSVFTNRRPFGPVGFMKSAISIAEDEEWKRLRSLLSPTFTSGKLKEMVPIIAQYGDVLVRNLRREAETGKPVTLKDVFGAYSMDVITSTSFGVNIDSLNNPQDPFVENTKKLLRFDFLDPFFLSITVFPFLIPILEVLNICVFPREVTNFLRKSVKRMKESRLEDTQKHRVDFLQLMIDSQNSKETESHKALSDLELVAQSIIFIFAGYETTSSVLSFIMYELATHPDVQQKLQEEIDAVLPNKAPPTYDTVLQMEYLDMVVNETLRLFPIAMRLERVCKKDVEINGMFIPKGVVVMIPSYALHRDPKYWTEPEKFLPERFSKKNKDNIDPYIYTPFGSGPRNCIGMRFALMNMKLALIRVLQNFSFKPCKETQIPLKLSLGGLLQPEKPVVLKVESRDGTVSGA

For the molecule `C=CCN1C(=O)[C@@]2(CC(C)=C[C@@H](COc3ccccc3)O2)c2ccccc21`, the Potency entry in experiment [1], in experiment [2], in experiment [3] and in experiment [4] was “inactive” in each case.
On to `COc1ccc(OC[C@H]2CN3[C@H](c4ccc(Br)cc4)[C@H](C)CC[C@H]3C(=O)O2)cc1`, for which the Potency entry in experiment [1], in experiment [2] and in experiment [4] was “inactive” in each case.
Regarding `COC(=O)C1=C(C)N(Cc2ccccc2)C(=NCc2cc(OC)c(OC)c(OC)c2)NC1CCc1ccccc1` (configuration not stated), the Potency in experiment [1] is 1060 nM (active); in experiment [5], 1510 nM (active); in experiment [3], 2940 nM (active); in experiment [4], 1070 nM (active).
`C[C@H]1COC(=O)[C@H](Cc2ccccc2)NC(=O)[C@@H](C)COC(=O)[C@H](Cc2ccccc2)NC1=O`: in experiment [6], the activity change, positive = activation was -42.5% [at 11.4 µM]. The Potency entry in experiment [1], in experiment [2], in experiment [5] and in experiment [4] was “inactive” in each case.
On to `C[C@H]1COc2c(N3CCN(C)CC3)c(F)cc3c(=O)c(C(=O)NCc4ccco4)cn1c23`, for which the Potency result in experiment [1], in experiment [5], in experiment [3] and in experiment [4] was “inactive” in each case.
On to `COc1cccc(CO[C@H]2C=C[C@@H](c3ccccc3)O[C@H]2CO)c1`, for which the Potency entry in experiment [1], in experiment [2], in experiment [5], in experiment [3] and in experiment [4] was “inactive” throughout.
For the molecule `COCCN1C(=O)C2=C(C1=O)C1N(C)c3ccccc3[C@@]13C[C@@H](CO)N=C3N2` (some centres not stated), the Potency result in experiment [1], in experiment [2], in experiment [5], in experiment [3] and in experiment [4] was “inactive” in each case.
As to `COC1(C#C[C@@H]2C=C[C@H](OC(C)=O)[C@@H](COC(C)=O)O2)CCCCC1`, the Potency result in experiment [1], in experiment [5] and in experiment [4] was “inactive” in each case.
As to `C=CCNC(=O)N1CCc2nc(-c3ccccc3)c3c(c2C1)CO[C@@H](C)C3`, the activity, negative = inhibition in experiment [1] was -1.14% [at 1.12 µM]. Further, the Potency entry in experiment [2], in experiment [5], in experiment [3] and in experiment [4] was “inactive” throughout.
With `CC1(C)O[C@H]2O[C@H]([C@H](O)CON=C3[C@H]4CCn5c(=O)n(-c6ccccc6)c(=O)n5[C@@H]4[C@H](O)[C@@H]4O[C@H]34)[C@H](O)[C@@H]2O1`, the Potency entry in experiment [1], in experiment [2], in experiment [5] and in experiment [4] was “inactive” in each case.
On to `C=CCN1c2ccccc2[C@]23C[C@@H](C(=O)OC)N(C(=O)Nc4ccccc4F)C2=NC(C(=O)OC)=C(C(=O)OC)[C@H]13`, for which the Potency result in experiment [1], in experiment [2], in experiment [5], in experiment [3] and in experiment [4] was “inactive” each time.
For the molecule `Cc1ccc(C#C[C@@H]2C=C[C@H](Oc3ccc4c(c3)OCO4)[C@@H](CO)O2)c(C)c1`, the Potency result in experiment [1], in experiment [2], in experiment [3] and in experiment [4] was “inactive” each time.
Regarding `CON(C)C(=O)c1nnc2c3ccccc3n(S(=O)(=O)c3ccc(C)cc3)c2n1`, in experiment [6], the activity change, positive = activation was -39.7% [at 11.4 µM] and -50.5% [at 11.4 µM]. Besides, the Potency entry in experiment [1], in experiment [2], in experiment [5], in experiment [3] and in experiment [4] was “inactive” throughout.
As to `CC1(OC(=O)C2CCCC2)C(=O)C=C2C=C(c3ccsc3)N(CC3CC3)C=C2C1=O` (configuration not stated), in experiment [1], the activity, negative = inhibition was -6.74% [at 1.12 µM]. In addition, the Potency entry in experiment [2], in experiment [5], in experiment [3] and in experiment [4] was “inactive” in each case.
With `CC1(OC(=O)CCc2ccccc2)C(=O)C=C2C=C(c3ccc(C#N)cc3)N(C(CO)CO)C=C2C1=O` (configuration not stated), the activity, negative = inhibition in experiment [1] was -1.45% [at 1.12 µM]. Also, the Potency entry in experiment [2], in experiment [3] and in experiment [4] was “inactive” each time.
Consider `COC[C@@H](O)[C@H]1OCc2cccc(OC)c2[C@H]1C=Cc1ccccc1`, for which the Potency result in experiment [1], in experiment [2], in experiment [5], in experiment [3] and in experiment [4] was “inactive” throughout.
Consider `Cc1ccc([S+](=O)([O-])N(c2ccccc2)[S+](=O)([O-])C(F)(F)F)cc1`, for which the Potency result in experiment [1], in experiment [2], in experiment [5], in experiment [3] and in experiment [4] was “inactive” in each case.
For the molecule `COC(=O)C1=C(C(=O)OC)[C@@H]2Nc3ccccc3[C@@]23C[C@@H](C(=O)OC)N(C(=O)N2CCNC2=O)C3=N1`, the Potency result in experiment [1], in experiment [2] and in experiment [4] was “inactive” each time.
In the case of `COC(=O)CC=C[C@@H](C)[C@@H](C=NO[C@H](C)c1cn([C@H](CO)Cc2ccccc2)nn1)NS(=O)(=O)c1ccc(C)cc1`, the Potency entry in experiment [1], in experiment [2], in experiment [5], in experiment [3] and in experiment [4] was “inactive” in each case.
Take `CC1(OC(=O)c2cccs2)C(=O)C=C2C=C(c3ccsc3)OC=C2C1=O` (configuration not stated): the Potency entry in experiment [1], in experiment [2], in experiment [5], in experiment [3] and in experiment [4] was “inactive” throughout.
Take `CC(C)[C@@H](OCc1ccccc1)[C@H](C)C=NO[C@H](C)c1cn([C@H](CO)Cc2ccccc2)nn1`: the Potency entry in experiment [1], in experiment [2], in experiment [5], in experiment [3] and in experiment [4] was “inactive” in each case.
Take `COC(=O)c1ccc(CN2C(=O)[C@]3(O[C@H](C)CC4=CCCC43)c3c(Br)cccc32)cc1` (some centres not stated): the Potency result in experiment [1], in experiment [2], in experiment [5] and in experiment [4] was “inactive” throughout.
As for `C[C@@H]1C[C@](C)(C(=O)c2ccc3c(c2)OCO3)C=C1c1ccc2c(c1)OCO2`, the Potency result in experiment [1], in experiment [2], in experiment [5] and in experiment [4] was “inactive” in each case.
Take `COc1cc2c(c(OC)c1OC)C1(c3ccccc3)CCCCCC1[C@@H]2NC(=O)C(F)(F)F` (some centres not stated): the Potency entry in experiment [1], in experiment [2], in experiment [5] and in experiment [4] was “inactive” each time.
Regarding `CCCCC#C[C@@H]1C=C[C@H](Oc2ccc(C(=O)OC)cc2)[C@@H](COC(=O)OCC)O1`, the Potency entry in experiment [1], in experiment [5], in experiment [3] and in experiment [4] was “inactive” each time.
For `Cc1cc2c(c(=O)o1)[C@H]1O[C@](c3ccsc3)(Cc3ccccc31)O2`, the Potency result in experiment [1], in experiment [2], in experiment [5], in experiment [3] and in experiment [4] was “inactive” in each case.
With `COC(=O)C12C[C@H](C)C3C(C)C(c4ccccc4C31)N2C(=O)C(F)(F)F` (some centres not stated), the Potency entry in experiment [1], in experiment [2], in experiment [5], in experiment [3] and in experiment [4] was “inactive” each time.
As for `O=c1oc2ccccc2c2c1[C@H]1O[C@](c3ccsc3)(Cc3c1ccc1ccccc31)O2`, the Potency result in experiment [1], in experiment [5] and in experiment [4] was “inactive” in each case.
For `CCN1C(=O)[C@H]2[C@H]3C(=CC[C@@H]2C1=O)C1(OCCCO1)[C@@H]1O[C@H]1[C@H]3O`, the Potency result in experiment [1], in experiment [2], in experiment [3] and in experiment [4] was “inactive” throughout.

(Values after PubChem BioAssay (NCATS).)
